B1: ENSMUSG00000043670.197|Diras1 (ssRNA)
RNA: GGGAGUUCUACAGUCCGACGAUCGCUUCGAUAUCCGCAUGCUAAUCUGCGAGACUGUCCAGGAGACUUGAGUGGCUCCUGGGCCUGUGUCCCACCCAGAUGAGGGUGACUUAGAAUUCUGUGUUUAUGUGCCUGUGUGUGUGGAUGGGUGUGUGUCUGUCUUGGGAUGGGGUGUUCUUGCACCACUUUGUGUUCUUAGUGAGACCACAGUGUAAGUGGCCGUGUGUGUGUGUGGGGGGGGGCACCUAGACAUUGUGGUGUGUCUGUAUGGCUCUGUGUUUUCAGGGGUGGGUGACACAGGCCUCUCUUGCGGUCGCACUAGUGUGGAAUUCUCGGGUGUCAAGG
B2: ENSMUSG00000043670.213|Diras1 (ssRNA)
RNA: GGGAGUUCUACAGUCCGACGAUCGCUUCGAUAUCCGCAUGCUAGUGGAUGGGUGUGUGUCUGUCUUGGGAUGGGGUGUUCUUGCACCACUUUGUGUUCUUAGUGAGACCACAGUGUAAGUGGCCGUGUGUGUGUGUGGGGGGGGGCACCUAGACAUUGUGGUGUGUCUGUAUGGCUCUGUGUUUUCAGGGGUGGGUGACACAGGCCUGUCUGAUGAGCACCAGGUCUGUUCCAGGCUGUGGCAAGCUGGCUCCUGGCUCAGAAGUGACAAAGCUGCAGUACAGAGGCCUCAGUGUGAGGUCAUCUCUUGCGGUCGCACUAGUGUGGAAUUCUCGGGUGUCAAGG
B3: ENSMUSG00000043670.195|Diras1 (ssRNA)
RNA: GGGAGUUCUACAGUCCGACGAUCGCUUCGAUAUCCGCAUGCUAAGCCCCUGUGGUAUCUGCGAGACUGUCCAGGAGACUUGAGUGGCUCCUGGGCCUGUGUCCCACCCAGAUGAGGGUGACUUAGAAUUCUGUGUUUAUGUGCCUGUGUGUGUGGAUGGGUGUGUGUCUGUCUUGGGAUGGGGUGUUCUUGCACCACUUUGUGUUCUUAGUGAGACCACAGUGUAAGUGGCCGUGUGUGUGUGUGGGGGGGGGCACCUAGACAUUGUGGUGUGUCUGUAUGGCUCUGUGUUUUCAGGGGUGGGCUCUUGCGGUCGCACUAGUGUGGAAUUCUCGGGUGUCAAGG
B4: ENSMUSG00000043670.199|Diras1 (ssRNA)
RNA: GGGAGUUCUACAGUCCGACGAUCGCUUCGAUAUCCGCAUGCUAGUCCAGGAGACUUGAGUGGCUCCUGGGCCUGUGUCCCACCCAGAUGAGGGUGACUUAGAAUUCUGUGUUUAUGUGCCUGUGUGUGUGGAUGGGUGUGUGUCUGUCUUGGGAUGGGGUGUUCUUGCACCACUUUGUGUUCUUAGUGAGACCACAGUGUAAGUGGCCGUGUGUGUGUGUGGGGGGGGGCACCUAGACAUUGUGGUGUGUCUGUAUGGCUCUGUGUUUUCAGGGGUGGGUGACACAGGCCUGUCUGAUGAGCACUCUUGCGGUCGCACUAGUGUGGAAUUCUCGGGUGUCAAGG
B5: ENSMUSG00000043670.196|Diras1 (ssRNA)
RNA: GGGAGUUCUACAGUCCGACGAUCGCUUCGAUAUCCGCAUGCUAUGUGGUAUCUGCGAGACUGUCCAGGAGACUUGAGUGGCUCCUGGGCCUGUGUCCCACCCAGAUGAGGGUGACUUAGAAUUCUGUGUUUAUGUGCCUGUGUGUGUGGAUGGGUGUGUGUCUGUCUUGGGAUGGGGUGUUCUUGCACCACUUUGUGUUCUUAGUGAGACCACAGUGUAAGUGGCCGUGUGUGUGUGUGGGGGGGGGCACCUAGACAUUGUGGUGUGUCUGUAUGGCUCUGUGUUUUCAGGGGUGGGUGACACCUCUUGCGGUCGCACUAGUGUGGAAUUCUCGGGUGUCAAGG
B6: ENSMUSG00000043670.200|Diras1 (ssRNA)
RNA: GGGAGUUCUACAGUCCGACGAUCGCUUCGAUAUCCGCAUGCUAGAGACUUGAGUGGCUCCUGGGCCUGUGUCCCACCCAGAUGAGGGUGACUUAGAAUUCUGUGUUUAUGUGCCUGUGUGUGUGGAUGGGUGUGUGUCUGUCUUGGGAUGGGGUGUUCUUGCACCACUUUGUGUUCUUAGUGAGACCACAGUGUAAGUGGCCGUGUGUGUGUGUGGGGGGGGGCACCUAGACAUUGUGGUGUGUCUGUAUGGCUCUGUGUUUUCAGGGGUGGGUGACACAGGCCUGUCUGAUGAGCACCAGGUCUCUUGCGGUCGCACUAGUGUGGAAUUCUCGGGUGUCAAGG
B7: ENSMUSG00000043670.204|Diras1|34:38;48:57;63:70;103:107;136:148;172:177;180:184;189:193 (ssRNA)
RNA: GGGAGUUCUACAGUCCGACGAUCGCUUCGAUAUCCGCAUGCUAGUGUCCCACCCAGAUGAGGGUGACUUAGAAUUCACACAUUAUGUGCCACACACACACGAUGGCACACACACUGUCUUGGGAUGGGGUGUUCUUGCACCACUUACACAUCUUAGUGAGACCACAGUGUAAGUGGCCCACACACACACACGGGGGGGGCACCUAGACAUUGUGCACACACUCAUACGCUCACACAUUUCAGGGGUGGGUGACACAGGCCUGUCUGAUGAGCACCAGGUCUGUUCCAGGCUGUGGCAAGCUGGCUCUUGCGGUCGCACUAGUGUGGAAUUCUCGGGUGUCAAGG
B8: ENSMUSG00000043670.216|Diras1 (ssRNA)
RNA: GGGAGUUCUACAGUCCGACGAUCGCUUCGAUAUCCGCAUGCUAGUCUUGGGAUGGGGUGUUCUUGCACCACUUUGUGUUCUUAGUGAGACCACAGUGUAAGUGGCCGUGUGUGUGUGUGGGGGGGGGCACCUAGACAUUGUGGUGUGUCUGUAUGGCUCUGUGUUUUCAGGGGUGGGUGACACAGGCCUGUCUGAUGAGCACCAGGUCUGUUCCAGGCUGUGGCAAGCUGGCUCCUGGCUCAGAAGUGACAAAGCUGCAGUACAGAGGCCUCAGUGUGAGGUCAUCACCUCACAGUGGCUACACUCUUGCGGUCGCACUAGUGUGGAAUUCUCGGGUGUCAAGG
B9: ENSMUSG00000043670.204|Diras1 (ssRNA)
RNA: GGGAGUUCUACAGUCCGACGAUCGCUUCGAUAUCCGCAUGCUAGUGUCCCACCCAGAUGAGGGUGACUUAGAAUUCUGUGUUUAUGUGCCUGUGUGUGUGGAUGGGUGUGUGUCUGUCUUGGGAUGGGGUGUUCUUGCACCACUUUGUGUUCUUAGUGAGACCACAGUGUAAGUGGCCGUGUGUGUGUGUGGGGGGGGGCACCUAGACAUUGUGGUGUGUCUGUAUGGCUCUGUGUUUUCAGGGGUGGGUGACACAGGCCUGUCUGAUGAGCACCAGGUCUGUUCCAGGCUGUGGCAAGCUGGCUCUUGCGGUCGCACUAGUGUGGAAUUCUCGGGUGUCAAGG
B10: ENSMUSG00000043670.206|Diras1 (ssRNA)
RNA: GGGAGUUCUACAGUCCGACGAUCGCUUCGAUAUCCGCAUGCUAGAUGAGGGUGACUUAGAAUUCUGUGUUUAUGUGCCUGUGUGUGUGGAUGGGUGUGUGUCUGUCUUGGGAUGGGGUGUUCUUGCACCACUUUGUGUUCUUAGUGAGACCACAGUGUAAGUGGCCGUGUGUGUGUGUGGGGGGGGGCACCUAGACAUUGUGGUGUGUCUGUAUGGCUCUGUGUUUUCAGGGGUGGGUGACACAGGCCUGUCUGAUGAGCACCAGGUCUGUUCCAGGCUGUGGCAAGCUGGCUCCUGGCUCAGCUCUUGCGGUCGCACUAGUGUGGAAUUCUCGGGUGUCAAGG
B11: ENSMUSG00000043670.201|Diras1 (ssRNA)
RNA: GGGAGUUCUACAGUCCGACGAUCGCUUCGAUAUCCGCAUGCUAUGAGUGGCUCCUGGGCCUGUGUCCCACCCAGAUGAGGGUGACUUAGAAUUCUGUGUUUAUGUGCCUGUGUGUGUGGAUGGGUGUGUGUCUGUCUUGGGAUGGGGUGUUCUUGCACCACUUUGUGUUCUUAGUGAGACCACAGUGUAAGUGGCCGUGUGUGUGUGUGGGGGGGGGCACCUAGACAUUGUGGUGUGUCUGUAUGGCUCUGUGUUUUCAGGGGUGGGUGACACAGGCCUGUCUGAUGAGCACCAGGUCUGUUCCUCUUGCGGUCGCACUAGUGUGGAAUUCUCGGGUGUCAAGG
B12: ENSMUSG00000034801.21|Sos2 (ssRNA)
RNA: GGGAGUUCUACAGUCCGACGAUCGCUUCGAUAUCCGCAUGCUAGCCCUCUCCACGGAUUCCACGCAGCUGUCACUUGCUCAGCUCCAGUCACAGCAGCCUUGCUCAUCUUCCAGCUCCUCCUGUCCCACCAAGGCAGAAUUCAAGCCCUCUCUUACCAAAGCUGCCACCAAAGACUUACAAACGGGAGCUUUCCCACCCGCCACUGUAUAGACUGCCUCUGCUGGAAAAUGCAGAAACUCCUCAAUGACCUUGGCCAUAUGUAGUCAUUGACACUGGAAUAGUAUUUGUAAAGGUUUUUAAUUCUCUUGCGGUCGCACUAGUGUGGAAUUCUCGGGUGUCAAGG
B13: ENSMUSG00000042529.183|Kcnj12 (ssRNA)
RNA: GGGAGUUCUACAGUCCGACGAUCGCUUCGAUAUCCGCAUGCUAGUUUAAUCUUUCCCUACUGCCCUAAGUCCACUCAUGAAGCUCCCCAGGCCCUUCUGAGAUUGCAGAGGCUGCUUGCUCAUAGCCAUGACCCUGCCUGCUUUUGUCCCACACUGCUGGGGCAGGAUGAUGAAGCCCUGCUGGUCCCAGCCAGUCAUCUCCUGCUGGAAGGCAGAGUCUAGGGGAGAAGAGAAACACCCCCACCCCCACCCCUAUCCCGCACCAGCCCCCUGCCACCAUAGAGAUAGACCAGAGAAAUGUCACUCUUGCGGUCGCACUAGUGUGGAAUUCUCGGGUGUCAAGG

Over roughly 9,900 sequences, “r (bound/input frequency ratio)” has its median near 0.7; the highest 2% begin near 6.5. The entries come from a sample that favours the highest values as a whole.

Chain of TDP-43 (Q13148 whole entry): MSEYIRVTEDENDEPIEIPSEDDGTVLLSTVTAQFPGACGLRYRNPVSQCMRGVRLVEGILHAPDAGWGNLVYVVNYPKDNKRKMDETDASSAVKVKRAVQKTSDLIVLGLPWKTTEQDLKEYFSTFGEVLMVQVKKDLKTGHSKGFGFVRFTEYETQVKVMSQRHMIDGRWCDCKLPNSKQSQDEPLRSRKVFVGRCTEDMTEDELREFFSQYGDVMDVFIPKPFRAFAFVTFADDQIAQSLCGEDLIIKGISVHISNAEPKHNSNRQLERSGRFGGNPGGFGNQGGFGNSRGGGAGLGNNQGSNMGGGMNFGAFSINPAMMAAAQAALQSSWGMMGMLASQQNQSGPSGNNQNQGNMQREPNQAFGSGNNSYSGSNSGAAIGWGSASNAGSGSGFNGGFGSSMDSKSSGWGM

For this experiment, the target named is TDP-43 (Homo sapiens, UniProt Q13148 1-414). Description: RNA Bind-n-Seq with designed 260-mer pool; 25 mM Tris-HCl, 150 mM KCl, 3 mM MgCl2, BSA (printed 500 mg/mL), 20 units/mL SUPERase IN; pH not stated; 500 nM RNA pool, 1 h, 4 C; TDP-43 5, 50, 500 nM; high values mean tight binding. The conditions noted are these: protein: recombinant; tags: SBP (GST cleaved off with PreScission; pGEX-GST-SBP). In a few lines:
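Duplicate measurements used two independent batches of recombinant SBP-tagged TDP-43, which was captured on streptavidin beads at 5, 50 or 500 nM. The beads were incubated with 500 nM of an in vitro-transcribed 260-nt 3′ UTR oligo pool for 1 h at 4 °C in 25 mM Tris-HCl, 150 mM KCl, 3 mM MgCl2, BSA and SUPERase IN. After washing, biotin elution, reverse transcription, PCR amplification and sequencing, binding was expressed as R: each oligo's normalized read abundance in the bound sample over its abundance in input.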
For the molecule B1, the binding signal was 7.91 R (bound/input frequency ratio).
The result for B2 reads 6.42 R (bound/input frequency ratio); that for B3, 5.71 R (bound/input frequency ratio); that for B4, 5.44 R (bound/input frequency ratio).
The result for B5 reads 6.21 R (bound/input frequency ratio).
The result for B6 reads 11.3 R (bound/input frequency ratio); that for B7, 1.1 R (bound/input frequency ratio); that for B8, 3.28 R (bound/input frequency ratio).
For B9, the binding signal is 6.58 R (bound/input frequency ratio).
For B10 the value was 6.69 R (bound/input frequency ratio); for B11, 4.7 R (bound/input frequency ratio); for B12, 1.01 R (bound/input frequency ratio).
Turning to B13, the binding signal was 1.85 R (bound/input frequency ratio).

The values are drawn from paper PMC12864922, “TDP-43 directly inhibits mRNA accumulation in neurites through modulation of mRNA stability”.
